“And” between values parts separate entries of the source, which are not always exact repeats. Equal entries are not always repeated. Where two headings read alike, the source gives them in different places.
What was measured:
[1] = test system: T1, LKB1; settings: concentration: 1 μM, replicates: in singlicate, n = 1
T1 construct: gene STK11

[2] = test system: T2, LOK; settings: concentration: 1 μM, replicates: in singlicate, n = 1
T2 construct: gene STK10

[3] = test system: LRRK2; settings: concentration: 1 μM, replicates: in singlicate; n = 1
[4] = test system: LTK; settings: concentration: 1 μM, replicates: in singlicate; n = 1
[5] = test system: LYN; settings: concentration: 1 μM, replicates: in singlicate, n = 1
[6] = test system: T3, LZK; settings: concentration: 1 μM, replicates: in singlicate, n = 1
T3 construct: gene MAP3K13

[7] = test system: MAK; settings: concentration: 1 μM, replicates: in singlicate, n = 1
[8] = test system: MAP3K15; settings: concentration: 1 μM, replicates: in singlicate, n = 1
[9] = test system: MAP3K1; settings: concentration: 1 μM, replicates: in singlicate, n = 1
[10] = test system: MAP3K2; settings: concentration: 1 μM, replicates: in singlicate, n = 1
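Note: KINOMEscan kinase panel screen.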

Structure (SMILES)	%Inh [1] [%]	%Inh [2] [%]	%Inh [3] [%]	%Inh [4] [%]	%Inh [5] [%]	%Inh [6] [%]	%Inh [7] [%]	%Inh [8] [%]	%Inh [9] [%]	%Inh [10] [%]	%Inh ([1]; 1 µM)	%Inh ([2]; 1 µM)	%Inh ([5]; 1 µM)	%Inh ([6]; 1 µM)	%Inh ([7]; 1 µM)	%Inh ([8]; 1 µM)	%Inh ([9]; 1 µM)	%Inh ([10]; 1 µM)
COC(=O)c1c(-c2ccccc2)c2cc(Cl)ccc2c(=O)n1Cc1ccc(S(C)(=O)=O)cc1	0	4	2	0	20	0	5	20	0	0	–	–	–	–	–	–	–	–
O=c1cc(N2CCOCC2)nc2n(Cc3cccc(Cl)c3)ccn12 [GSK2296823]	0	0	35	0	0	0	0	11	6	8	–	–	–	–	–	–	–	–
Fc1cccc(COc2ccc(Nc3ncnc4nn5ccccc5c34)cc2Cl)c1 [GW689066]	14	0	31	0	0	16	0	0	0	8	–	–	–	–	–	–	–	–
Clc1cccc(-c2nc(Nc3ccncc3)c3ccccc3n2)c1 [GW873004]	28	59	0	6	0	0	0	0	0	0	–	–	–	–	–	–	–	–
OCCOCCn1ccc2ncnc(Nc3ccc(Oc4cccc(Cl)c4)c(Cl)c3)c21	24	74	0	0	19	0	0	0	0	0	–	–	–	–	–	–	–	–
CCn1c(-c2ccncc2)nc2cnccc21 [SB-735216]	0	0	0	0	19	59	12	47	10	6	–	–	–	–	–	–	–	–
Cl.Cl.c1ccc(-c2cc3ccncc3cc2OC2CCNCC2)cc1 [GSK1122999]	3	0	0	24	38	0	28	0	19	13	–	–	–	–	–	–	–	–
Cl.c1ccc(Cn2ncc3cc(Nc4ncnc5ccccc45)ccc32)cc1 [GW273749]	0	0	0	0	0	0	33	0	7	0	–	–	–	–	–	–	–	–
Nc1nc(-c2cccnc2)c(-c2ccnc3ccccc23)s1 [GW684083]	15	0	0	0	72	14	10	0	6	0	–	–	–	–	–	–	–	–
Nc1nc(-c2ccc3c(N)n[nH]c3c2)cc(N2CCCCC2)n1 [GSK2228768]	0	0	0	0	0	0	17	0	0	0	–	–	–	–	–	–	–	–
FC(F)(F)c1ccc(-c2nn3ncccc3c2-c2ccnc(Nc3cccc(C(F)(F)F)c3)n2)cc1 [GW828205]	0	16	17	0	0	0	22	0	0	0	–	–	–	–	–	–	–	–
CSc1ccc(NC2=C(c3ccccc3Cl)C(=O)NC2=O)cc1 [SB-342411]	12	2	0	7	0	0	0	0	14	0	–	–	–	–	–	–	–	–
Nc1nccc2scc(-c3ccc4c(c3)CCN4C(=O)Cc3cc(F)ccc3F)c12 [GSK2587663]	14	0	9	2	0	0	8	0	7	23	–	–	–	–	–	–	–	–
Cl.Fc1ccccc1COc1ccc(Nc2ncnc3ccc(-c4nnc(C(F)(F)F)o4)cc23)cc1Cl [GW424170]	12	0	0	0	0	0	10	0	0	0	–	–	–	–	–	–	–	–
CSc1nn2c(=O)cc(N3CCOCC3)nc2n1Cc1cccc(Cl)c1Cl [GSK2347225]	0	0	0	4	10	0	24	0	6	1	–	–	–	–	–	–	–	–
COc1ccc(-c2oc3ncnc(N)c3c2-c2ccc(OC)cc2)cc1 [SB-589132]	28	0	33	0	4	51	11	0	10	0	–	–	–	–	–	–	–	–

Structure (SMILES)	%Inh [1] [%]	%Inh [2] [%]	%Inh [3] [%]	%Inh [4] [%]	%Inh [5] [%]	%Inh [6] [%]	%Inh [7] [%]	%Inh [8] [%]	%Inh [9] [%]	%Inh [10] [%]	%Inh ([1]; 1 µM)	%Inh ([2]; 1 µM)	%Inh ([5]; 1 µM)	%Inh ([6]; 1 µM)	%Inh ([7]; 1 µM)	%Inh ([8]; 1 µM)	%Inh ([9]; 1 µM)	%Inh ([10]; 1 µM)
COC(=O)c1cccc(NC(=O)NCCNc2ccnc(Nc3ccc(F)cc3)n2)c1 [GSK1379883]	16	0	0	0	0	1	26	0	0	0	–	–	–	–	–	–	–	–
Oc1ccc2ncnc(Nc3ccc(OCc4ccccc4)cc3)c2c1 [GI262866]	0	0	48	82	0	0	13	20	5	0	–	–	–	–	–	–	–	–
CN1c2ccc(-c3ccc(C(=O)NCCO)cc3)cc2-c2[nH]ncc2S1(=O)=O	21	31	73	9	22	0	0	11	9	36	–	–	–	–	–	–	–	–
NC(=O)c1sc(-n2cnc3ccccc32)cc1OCc1ccccc1F [GSK1024306]	0	63	29	5	0	27	13	0	59	0	–	–	–	–	–	–	–	–
O=C(Nc1ccccc1)Nc1ccc(Oc2ccc3nccn3n2)cc1	0	39	0	0	0	0	0	0	0	0	–	–	–	–	–	–	–	–
CC(=O)Nc1n[nH]c2ncc(-c3ccccc3)cc12 [SB-548492]	25	0	0	5	0	0	51	11	27	16	–	–	–	–	–	–	–	–
COc1ccc(-c2nc3n(c2-c2ccncc2)CCC3)cc1 [SKF-104493]	–	–	0	2	–	–	–	–	–	–	27% and 21%	19% and 11%	9% and 0%	0% and 5%	19% and 0%	3% and 4%	11% and 1%	6% and 0%
CS(=O)(=O)CCNCc1ccc(-c2ccc3ncnc(Nc4ccc(OCc5ccccc5)c(Cl)c4)c3c2)o1.Cl [GW574783]	0	58	22	25	0	26	12	5	15	0	–	–	–	–	–	–	–	–
Cc1cccc(-c2nc(Nc3ccc4[nH]nnc4c3)c3ccccc3n2)n1 [GW867587]	0	0	0	13	0	0	0	0	0	0	–	–	–	–	–	–	–	–
Cc1cc(N2CCC(NS(=O)(=O)c3ccc(F)cc3)CC2)nc(Nc2cccc(C#N)c2)n1.O=C(O)C(F)(F)F [GSK1653537]	0	0	20	5	0	0	17	3	7	60	–	–	–	–	–	–	–	–
Cl.c1ccc(Cn2ccc3cc(Nc4ncnc5ccccc45)ccc32)cc1 [GW275568]	0	32	0	6	0	35	25	0	0	0	–	–	–	–	–	–	–	–
O=C(Nc1ccccc1F)NC1CCN(c2ccnc(Nc3ccc(F)cc3)n2)C1 (stereo not shown) [GSK1379722]	0	0	39	0	0	23	12	0	5	1	–	–	–	–	–	–	–	–
Nc1n[nH]c2nnc(-c3ccccc3)cc12 [SB-517389]	0	0	0	0	69	0	0	0	9	5	–	–	–	–	–	–	–	–
COc1cc2c(Nc3cccc(NC(=O)c4ccccc4)c3)ncnc2cc1OCCCN1CCOCC1 [GSK223810]	0	10	0	0	90.3	0	0	0	0	6	–	–	–	–	–	–	–	–
O=C(CCO)NCCn1ccc2ncnc(Nc3ccc(Oc4cccc(C(F)(F)F)c4)c(Cl)c3)c21	39	72	0	0	8	0	0	0	0	0	–	–	–	–	–	–	–	–
